High-throughput results: PubChem, Johns Hopkins Ion Channel Center
Shown are actives, neighbours in structure and some others; about 2.3% of the full set was active somewhere.
ANO1 activ: activates or potentiates the mouse TMEM16A chloride channel. Q8BHY3. B-score at 10 µM. AID 623877. HEK293 TMEM16A/YFP-H148Q/I152L, iodide quench fluorescence; active compounds read low. hit rate 0.3% among 340,000;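 active = fluorescence-ratio B-score plate-corrected deviation score at least 3 library SD below zero, with starting fluorescence score within 5 deviations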;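 note: channel opened by trigger with iodide after compound preincubation; score built on the fluorescence ratio of max minus min over baseline; more negative score means more quench and so TMEM16A activation or potentiation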
Target sequence (Q8BHY3 whole entry, looked up): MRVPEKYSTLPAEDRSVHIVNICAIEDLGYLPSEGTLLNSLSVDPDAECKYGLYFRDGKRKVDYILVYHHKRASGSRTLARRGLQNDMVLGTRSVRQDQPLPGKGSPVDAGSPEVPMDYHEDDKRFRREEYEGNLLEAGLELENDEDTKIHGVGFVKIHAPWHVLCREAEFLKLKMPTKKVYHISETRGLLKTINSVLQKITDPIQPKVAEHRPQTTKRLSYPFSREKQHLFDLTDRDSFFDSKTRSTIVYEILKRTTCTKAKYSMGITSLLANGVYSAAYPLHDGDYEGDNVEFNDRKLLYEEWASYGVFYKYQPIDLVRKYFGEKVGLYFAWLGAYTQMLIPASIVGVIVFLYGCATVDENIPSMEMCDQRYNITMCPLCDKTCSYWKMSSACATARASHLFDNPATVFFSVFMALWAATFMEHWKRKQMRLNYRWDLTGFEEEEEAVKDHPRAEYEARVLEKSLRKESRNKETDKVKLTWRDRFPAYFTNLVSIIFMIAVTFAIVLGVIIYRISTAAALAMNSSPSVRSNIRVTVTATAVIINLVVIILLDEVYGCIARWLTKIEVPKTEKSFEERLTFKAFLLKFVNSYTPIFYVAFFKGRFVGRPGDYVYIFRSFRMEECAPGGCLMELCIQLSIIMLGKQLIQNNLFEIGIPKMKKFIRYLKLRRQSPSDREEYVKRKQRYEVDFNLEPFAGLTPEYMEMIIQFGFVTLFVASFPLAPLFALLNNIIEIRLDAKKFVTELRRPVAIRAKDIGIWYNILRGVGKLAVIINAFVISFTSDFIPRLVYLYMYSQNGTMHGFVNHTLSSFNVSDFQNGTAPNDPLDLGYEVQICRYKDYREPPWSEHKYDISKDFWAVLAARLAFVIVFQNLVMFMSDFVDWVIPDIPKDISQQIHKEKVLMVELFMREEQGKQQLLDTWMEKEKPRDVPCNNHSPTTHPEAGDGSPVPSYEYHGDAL
TMEM16A inh: inhibitors of mouse TMEM16A calcium-activated chloride channel | normalized B-score (activity score, 25-100; higher = stronger inhibition) at 10 µM | HEK293 TMEM16A/YFP iodide influx fluorescence, ionomycin | AID 588511 | hit rate 1.2% among 310,000 | Q8BHY3;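 active = ratio plate-corrected score three or more library SD toward inhibition, starting fluorescence score within five deviations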;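 note: score derived from kinetic fluorescence span divided by baseline fluorescence per well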
CHT allo act: allosterically activates the human high affinity choline transporter; Q9GZV3; CHT-expressing cells, membrane potential dye, choline EC20; active compounds read high; LV-AA mutant CHT in HEK293 cells; B-score at 10 µM; hit rate 0.49% among 310,000; AID 488977;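 active = initial fluorescence not abnormally high and integrated response B-score, plate-corrected, over 3 SD above library mean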
CHT inh: inhibitors of human choline transporter CHT | AID 488975 | Q9GZV3 | CHT-expressing cells, membrane potential dye, choline response; active compounds read low | hit rate 0.86% among 310,000 | B-score at 10 µM;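 active = B-score over 3 SD under the library average, and starting fluorescence ratio not unusually high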;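 note: choline stimulus applied at its EC90 after an EC20 pre-addition; B-score computed on integrated fluorescence ratio after choline addition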
The depositor's hits bear a star; i = inactive; . = no result shown.

SMILES	ANO1 activ	TMEM16A inh	CHT allo act	CHT inh
Cc1cc(NC(=O)c2ccc(Cn3nc(C)c(Br)c3C)o2)no1	i	i	i	i
COc1ccc(-c2nc(NC3=NCCCCC3)sc2C)cc1	i	i	i	i
CCCCc1ccc(C2C(C#N)=C(N)SC(N)=C2C#N)s1	.	100*	i	i
O=c1c2ccccc2nc2n1C(CSc1ccccc1)CS2 (centres undefined)	i	i	i	i
COc1ccc(C(=O)Nc2cc([N+](=O)[O-])ccc2N2CCN(C)CC2)cc1	i	i	i	i
C=C1CCN(c2ccc(C(=O)NCCC)cc2[N+](=O)[O-])CC1	-6.4*	i	i	i
N#C/C(=C\c1cccnc1)C(=O)Nc1ccc(S(N)(=O)=O)cc1	i	i	i	i
On1c2c(c3c4nonc4ccc31)CCCC2	.	100*	i	-11*
Cc1ccc(-n2[nH]c(C)c(/C=N/NC(=O)c3ccc([N+](=O)[O-])cc3)c2=O)c(C)c1	.	i	7.5*	i
CCCCNS(=O)(=O)c1ccc2nc(SCC(=O)Nc3sccc3C#N)[nH]c2c1	i	100*	i	i
CCC(NC(=O)Nc1nnc(C(F)(F)F)s1)(C(F)(F)F)C(F)(F)F	i	100*	i	i
COc1ccc(N(C)S(=O)(=O)c2cccc(C(=O)NCC3CCCCC3)c2)cc1	-37*	.	.	.
NC(N)=N/N=C/c1ccc(Cl)cc1Cl	i	i	i	-7.9*
COc1ccc(C(C)=O)cc1CSC(=N)N	i	i	i	i
CS(=O)(=O)N(CC(=O)N1CCOCC1)c1ccccc1	i	i	i	i
Cc1ccc(C)c(NS(=O)(=O)c2ccc3[nH]c(=O)oc3c2)c1	i	i	i	i
CS(=O)(=O)Cc1ccc(C(=O)NC2CCSc3ccccc32)cc1 (centres undefined)	i	i	i	i
C/C(=C\c1cc2ccccc2o1)C1Nc2cccc3cccc(c23)N1	-18*	.	.	.
Cc1cc(C)cc(-n2cccc2/C=C2/C(=N)N3C(=NC2=O)SN=C3S(C)(=O)=O)c1	i	100*	i	i
Cc1cccc(OCc2ccc(C(=O)Nc3cc(C)on3)o2)c1	i	i	i	i
O=c1cc(C(F)(F)F)[nH]c(=S)n1-c1ccccc1	i	i	i	i
Cc1ccnc(NC(=O)c2cccc(NC(=O)CC3SC(N4CCCCC4)=NC3=O)c2)c1 (centres undefined)	-38*	.	.	.
O=C1N(Cc2cccc(Cl)c2)C[C@@H]2C[C@@H](c3c[nH]c4ccccc34)N3CCC[C@@]123	-4.6*	i	i	i
COc1ccc(-n2c(Cc3ccccc3)nnc2SCc2ccc([N+](=O)[O-])cc2)cc1	i	i	i	i
C#CCOCCOCCOCCNc1nc(N2CCN(C(=O)CCCCCCCCCCNC(=O)[C@@H](CCSC)n3cc(CCO)nn3)CC2)nc(N2CCN(C(=O)CCCCCCCCCCNC(=O)[C@@H]([C@H](C)O)n3cc(C)nn3)CC2)n1	i	i	i	i
SMILES	ANO1 activ	TMEM16A inh	CHT allo act	CHT inh
COc1cccc(CN(Cc2ccco2)C(c2ccc(F)cc2)c2nnnn2C(C)(C)C)c1 (centres undefined)	-26*	i	i	i
CC(C)N1C(=O)c2ccccc2C1C(=O)NC1CCCCCC1 (centres undefined)	i	i	i	i
COc1cccc(/C=N/Nc2snc(SC)c2C#N)c1O	i	100*	i	i
COc1ccc(N/C=C/C(=O)c2ccc(C)cc2)c([N+](=O)[O-])c1	-7.2*	i	i	i
COc1ccc(OCC(O)Cn2c(Br)nc3c2c(=O)[nH]c(=O)n3C)cc1 (centres undefined)	-28*	i	i	i
C=CCSc1nc(O)c(CC)c(=O)n1C(C)CC (centres undefined)	i	i	i	i
COCCNc1nc2nonc2nc1N(C)Cc1cccc2cnccc12	i	i	i	i
CCOc1ccccc1NC(=S)N1CCN(c2nc(-c3cccc(OC)c3)cs2)CC1	i	i	i	i
COc1ccc(C)cc1Nc1n[n+](-c2ccccc2)c(-c2cc(OC)c(OC)cc2Br)s1	i	i	i	i
COc1ccc(NC(=O)C(c2ccccc2)c2ccccc2)c(OC)c1	i	i	i	i
CCOc1cc(C(=O)N2CCC(CC3CC(c4cccc(Br)c4)=NO3)(C(=O)NCC3CCCCC3)CC2)cc(OCC)c1OCC (centres undefined)	i	i	i	i
COc1ccc(CNC(=O)COC(=O)c2cccc(S(=O)(=O)N3CCOCC3)c2)cc1	i	.	.	.
CCCN(CC(=O)Nc1cc(Cl)cc(Cl)c1)CC(=O)Nc1ccc(F)c(F)c1F	i	i	i	i
Cn1c(C(=O)Nc2ccc3c(c2)OCO3)cc2c(=O)n(C)c3ccccc3c21	-6.8*	i	i	i
Cc1nc(C(F)(F)F)c(C(=O)NC(=O)Nc2ccccc2)s1	i	i	i	i
COc1ccccc1C(=O)NC(CCSC)C(=O)OCC(=O)NC(=O)NCc1ccco1 (centres undefined)	-24*	i	i	i
COc1ccc(-c2sc(Nc3ccccc3)n[n+]2-c2ccc(F)cc2)c(C)c1C	-5*	i	i	-5.4*
O=C1c2cccnc2-c2ncccc21	i	i	i	i
CCC(=O)NNC(=O)c1cc(COc2cc(Cl)cc(Cl)c2)on1	i	i	i	i
Cc1ccc(-c2cc(C(=O)N/N=C/c3c[nH]c4ccccc34)[nH]n2)cc1	-5.4*	.	.	.
COc1ccc(C(=O)Nc2ccc(S(=O)(=O)Nc3cc(C)nc(C)n3)cc2)cc1OC	-6.7*	i	i	i
COc1ccc(C(=O)Nc2ccc(C)cn2)c(OC)c1	i	100*	i	i
CNC(=S)Nc1cccc([N+](=O)[O-])c1	i	i	i	i
O=C(Nc1nnc(-c2cccs2)o1)c1cccc(Oc2ccccc2)c1	i	25*	i	i
CC(C)(C)c1ccc(C(=O)NCC(=O)O)cc1	i	i	i	i
SMILES	ANO1 activ	TMEM16A inh	CHT allo act	CHT inh
CN(C(=O)COC(=O)c1ccc(Cl)s1)C1(C#N)CCCCC1	i	.	.	.
CCOC(=O)c1ccc(NC(=O)NC2CC3CCC(C2)N3Cc2nnnn2C(C)(C)C)cc1 (centres undefined)	i	i	i	i
O=S(=O)(Nc1cc(S(=O)(=O)N2CCOCC2)ccc1O)c1ccc2c(c1)OCCCO2	-22*	.	.	.
O=C(/C=C\c1ccc2c(c1)OCO2)CC1(O)C(=O)Nc2ccccc21 (centres undefined)	i	i	i	i
CCOc1ccc(C(=O)Nc2ccc(N3CCN(C(C)=O)CC3)cc2)cc1[N+](=O)[O-]	i	i	i	i
O=C(NN1C(=O)c2ccccc2NC1c1ccco1)c1ccc([N+](=O)[O-])cc1 (centres undefined)	i	i	i	i
